Bioassay records: PubChem, Broad Institute
esBAF inh: blocks esBAF chromatin remodeling in mouse ES cells; reporter increase, % at 12.5 µM; Bmi1-luciferase knock-in reporter, 24 h; 100% = twice the neutral-well signal; 350,000 tested, 2% active; AID 602393; in the data active = activation above about 40%;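 note: a rise in the Bmi1 reporter signal indicates esBAF inhibition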
HIV Env fusion: HIV envelope-mediated fusion inhibition | inhibition, % at 12.3 µM | 360,000 tested, 1.1% active | HeLa-JRFL Env/CEM21 cell fusion, luciferase;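 active = mean replicate inhibition score of at least 50 and every replicate individually at or above 50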
Wnt bcat act: activates Wnt/beta-catenin signaling in a reporter cell assay; activator, plate reader; activation, % at 9.35 µM; 300,000 tested, 1.2% active; in the data active = activation above about 30%, passing the limit was not always enough
miR-122 sensor: miR-122 inhibition in Huh7 cells; Huh7 miR-122 Renilla luciferase sensor, 48 h; neutral wells = 0, positive control = 100; activation (reporter increase), % at 12.5 µM; 340,000 tested, 0.3% active; AID 602342;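 active = mean replicate activation score at least 90 and every replicate individually at or above 90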;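 note: higher luciferase means less miR-122 activity so hits act as miR-122 inhibitors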
MITF TRPM1 HTS: activators of MITF-driven TRPM1 promoter activity in SK-MEL-5 cells | activation, % at 12.5 µM | 300,000 tested, 0.75% active | SK-MEL-5 TRPM1-promoter luciferase, 24 h; % of positive control, neutral wells = 0;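 active = mean activation of at least 80% with every replicate also reaching 80%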
Numbers stand for hits; [ ] = dose if it differs, or a comment. This is a sample that favours compounds with a hit; in the whole collection about 3.4% have one here.

What do the screens show for `O=C(C[C@@H]1C=C[C@H](NC(=O)c2cccc(F)c2)[C@H](CO)O1)NCc1ccccc1`?
esBAF inh: inactive; HIV Env fusion: inconclusive; miR-122 sensor: inactive

What do the screens show for `CCCN1C[C@H](C)[C@H](OC)CN(C)C(=O)c2cc(NC(=O)c3ccno3)ccc2OC[C@H]1C`?
esBAF inh: inactive; HIV Env fusion: inactive

How did COc1ccccc1-c1ccc2c(c1)[C@@H]1[C@@H](CCN1S(=O)(=O)c1cccc(C)c1)[C@H](CO)N2 do in these assays?
esBAF inh: inactive; miR-122 sensor: inactive

What do the screens show for `CC(=O)Nc1ccc(N/C=C/C(=O)c2ccco2)cc1`?
esBAF inh: inactive; MITF TRPM1 HTS: inactive

Results for CN(C)C(=O)c1ccc(-c2ccc3c(c2)[C@H]2[C@H](CCN2C(=O)c2ccccn2)[C@H](CO)N3C)cc1 ?
esBAF inh: inactive; miR-122 sensor: inactive

What do the screens show for `C/C(=N\NC(=O)c1ccccc1)c1ccccc1F`?
esBAF inh: inactive; HIV Env fusion: inactive; Wnt bcat act: 56.8; miR-122 sensor: inactive; MITF TRPM1 HTS: inactive

What do the screens show for `CCc1ccc(-c2cc(N)n(-c3ccccc3)n2)cc1`?
esBAF inh: 68; HIV Env fusion: inactive; Wnt bcat act: inactive; miR-122 sensor: inactive; MITF TRPM1 HTS: inactive

How did C=C1CCN([C@H](C(=O)OCc2cccc(C)c2)C(C)C)S(=O)(=O)c2ccccc21 do in these assays?
esBAF inh: inactive; HIV Env fusion: 76; Wnt bcat act: inactive; miR-122 sensor: inactive; MITF TRPM1 HTS: inactive

Results for COC(=O)Nc1ccc(S(=O)(=O)N2CCCc3cccc(O)c32)cc1 ?
HIV Env fusion: inactive; Wnt bcat act: inactive

How did COc1ccccc1-n1cc([C@@H]2C[C@H]3CN(c4ccccc4)C(=O)[C@]34CCCN24)cn1 do in these assays?
HIV Env fusion: 58.6; Wnt bcat act: inactive; miR-122 sensor: inactive; MITF TRPM1 HTS: inactive

What do the screens show for `COc1ccc(C2C(C(N)=O)=C(C)Nc3nc(-c4ccccc4)nn32)cc1OC` (stereo unspecified)?
esBAF inh: inactive; HIV Env fusion: inactive; Wnt bcat act: inactive; MITF TRPM1 HTS: inactive

How did COc1ccc(NC(=O)c2ccc3c(c2)CCN3S(C)(=O)=O)cc1 do in these assays?
esBAF inh: inactive; HIV Env fusion: inactive; Wnt bcat act: inactive; miR-122 sensor: inactive

How did C[C@H](CO)N1C[C@H](C)[C@@H](CN(C)Cc2ccccc2)OCCCC[C@H](C)Oc2ccc(NC(=O)CCC(F)(F)F)cc2C1=O do in these assays?
esBAF inh: inactive; HIV Env fusion: inactive; miR-122 sensor: inactive

Results for O=C(Nc1ccc(-c2cnco2)cc1)c1ccc(Cl)cc1 ?
esBAF inh: inactive; HIV Env fusion: inactive; Wnt bcat act: inactive; miR-122 sensor: inactive

What do the screens show for `Cc1c(NC(=O)c2cc3c(s2)-c2ccccc2OC3)cccc1[N+](=O)[O-]`?
HIV Env fusion: 87; Wnt bcat act: inactive; miR-122 sensor: inactive; MITF TRPM1 HTS: inactive

How did Cc1cccn2c(=O)c3cc(C(=O)NC4CCCCCC4)sc3nc12 do in these assays?
esBAF inh: inactive; HIV Env fusion: inactive; Wnt bcat act: inactive; miR-122 sensor: inactive; MITF TRPM1 HTS: inactive

How did Clc1ccc(-c2ccc(SCc3ccccn3)nn2)cc1 do in these assays?
esBAF inh: 51; HIV Env fusion: inactive; Wnt bcat act: 36; miR-122 sensor: inactive; MITF TRPM1 HTS: 116

Results for O=C(Nc1ccc(N2CCCC2)c(Cl)c1)c1cccnc1 ?
esBAF inh: 49; Wnt bcat act: inactive; miR-122 sensor: inactive; MITF TRPM1 HTS: inconclusive

How did Cc1csc(NC(=O)CSc2nnc(-c3ccoc3C)o2)n1 do in these assays?
esBAF inh: 43.1; HIV Env fusion: inactive; Wnt bcat act: inactive; miR-122 sensor: inactive

What do the screens show for `Cc1ccc(NC(=O)N2CCC(c3ccccc3)C2)cc1C` (stereo unspecified)?
esBAF inh: inactive; HIV Env fusion: inactive; Wnt bcat act: 56.3; miR-122 sensor: inactive; MITF TRPM1 HTS: 127.7

What do the screens show for `O=C(c1cccs1)n1cc(C(=S)N2CCOCC2)c2ccccc21`?
esBAF inh: inactive; HIV Env fusion: inactive; Wnt bcat act: 50; miR-122 sensor: inactive; MITF TRPM1 HTS: inactive

What do the screens show for `COc1cc(/C=N/Nc2ccccn2)ccc1O`?
HIV Env fusion: inactive; Wnt bcat act: 37; MITF TRPM1 HTS: inactive
